Compounds without any hit were thinned out: in the full panel of roughly 83,000, 20% have a hit.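 How to read the values: 0–100, growth inhibition (40 = 60% inhibited); 0, no net growth; -100 to 0, cell death (-40 = 40% of starting cells died; -100 = all dead).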 The source made the active and inactive calls. How the source made its calls: active means growth percent below 10; inactive means the rest.
Columns and labels:
Experiment in all cases: NCI-60 one-dose screen, 48 h (100 = growth as untreated, 0 = no growth, -100 = all killed)
Details in all cases: 10 µM
HCT-15 colon = system: HCT-15 colon
HT29 colon = system: HT29 colon
SNB-75 CNS = system: SNB-75 CNS
SNB-19 CNS = system: SNB-19 CNS
U251 CNS = system: U251 CNS
PC-3 prostate = system: PC-3 prostate
SK-MEL-5 melanoma = system: SK-MEL-5 melanoma
UACC-62 melanoma = system: UACC-62 melanoma
LOX IMVI melanoma = system: LOX IMVI melanoma
SK-MEL-28 melanoma = system: SK-MEL-28 melanoma

Measured: growth

Brc1ccc(N/N=C/c2c[nH]c3ccccc23)nc1
inactive: HT29 colon 14% | SNB-75 CNS 26.7% | SNB-19 CNS 43.9% | U251 CNS 19.9% | PC-3 prostate 20% | SK-MEL-5 melanoma 51.8% | UACC-62 melanoma 54.8% | SK-MEL-28 melanoma 63.6%
active: HCT-15 colon 8.57% | LOX IMVI melanoma -2.43%

Cn1cc(/C=N/Nc2ccnc3cc(Cl)ccc23)c2ccccc21
active: HCT-15 colon -92.2% | HT29 colon -40.1% | SNB-75 CNS -85.8% | SNB-19 CNS -79.8% | U251 CNS -49.8% | PC-3 prostate -51.5% | SK-MEL-5 melanoma -98.2% | UACC-62 melanoma -66.1% | LOX IMVI melanoma -83.7% | SK-MEL-28 melanoma -89.6%

COC(=O)C(Cc1ccc(O)c(O)c1)NC(=O)C(CSC/C=C(\C)CCCC(C)CCCC(C)CCCC(C)C)NC(C)=O (stereo not given)
inactive: HCT-15 colon 15.5% | HT29 colon 40.5% | SNB-75 CNS 42.8% | SNB-19 CNS 10.8% | SK-MEL-5 melanoma 36.8% | UACC-62 melanoma 13% | LOX IMVI melanoma 19.7% | SK-MEL-28 melanoma 25.1%
active: U251 CNS 4.85% | PC-3 prostate 2.28%

O=C(NO)c1ccc(CN2CCN(c3nc(-c4ccccc4)c4ccccc4n3)CC2)cc1
inactive: HCT-15 colon 22.5% | HT29 colon 30.4% | SNB-75 CNS 81.7% | SNB-19 CNS 22.8% | U251 CNS 15.2% | PC-3 prostate 30.8% | SK-MEL-28 melanoma 24.1%
active: SK-MEL-5 melanoma -95.9% | UACC-62 melanoma -23.9% | LOX IMVI melanoma -60.6%

CC1CC(c2ccc(N(C)C)cc2)=NN1c1nc(O)c(C2=c3cc(Br)ccc3=NC2=O)s1 (stereo not given)
active: LOX IMVI melanoma -46.1%
inactive: HCT-15 colon 50.5% | HT29 colon 83.5% | SNB-75 CNS 89.9% | SNB-19 CNS 94.7% | U251 CNS 69.9% | PC-3 prostate 53.2% | SK-MEL-5 melanoma 73.5% | UACC-62 melanoma 98.5% | SK-MEL-28 melanoma 110%

O=C1Nc2ccc(F)cc2/C1=C/c1cccc(OCc2ccccn2)c1
inactive: HCT-15 colon 10.5% | HT29 colon 26.2% | SNB-75 CNS 116% | SNB-19 CNS 52.3% | PC-3 prostate 36.6% | SK-MEL-5 melanoma 31.1% | UACC-62 melanoma 26.5% | SK-MEL-28 melanoma 65.3%
active: U251 CNS 7.32% | LOX IMVI melanoma 1.13%

CS(=O)(=O)Nc1ccc(-c2ccc3c(c2)ncn3-c2ccc(NC(=O)Nc3ccc(Br)cc3)cc2)cc1
active: HCT-15 colon 8.63% | HT29 colon 7.09% | U251 CNS 3.88% | SK-MEL-5 melanoma -86.2% | UACC-62 melanoma -35.6% | LOX IMVI melanoma 1.1% | SK-MEL-28 melanoma 1.57%
inactive: SNB-75 CNS 21.4% | SNB-19 CNS 16.6% | PC-3 prostate 10.4%

CC1(C)CC[C@]2(C(=O)NCCCNCCCCNCCCN)CC[C@]3(C)C(=CC[C@@H]4[C@@]5(C)Cc6c([nH]c7ccccc67)C(C)(C)[C@@H]5CC[C@]43C)[C@H]2C1
inactive: HCT-15 colon 85% | HT29 colon 92.4% | SNB-75 CNS 101% | SNB-19 CNS 57.9% | U251 CNS 89.5% | PC-3 prostate 65.8% | SK-MEL-5 melanoma 81.5% | UACC-62 melanoma 116% | LOX IMVI melanoma 92.6% | SK-MEL-28 melanoma 102%

O=C(CNc1nc(-c2ccccc2)cs1)Nc1ccc(Cl)cc1
active: HCT-15 colon -85.4% | HT29 colon -51% | SNB-75 CNS -44.9% | SNB-19 CNS -100% | U251 CNS -87.3% | PC-3 prostate -40% | SK-MEL-5 melanoma -96.9% | UACC-62 melanoma -92.4% | LOX IMVI melanoma -90.5% | SK-MEL-28 melanoma -96.2%

O=C(CNc1nc(-c2ccccc2)cs1)Nc1cccc([N+](=O)[O-])c1
active: HCT-15 colon -79.4% | HT29 colon -61.6% | SNB-75 CNS -36.5% | SNB-19 CNS -88.1% | U251 CNS -62.6% | PC-3 prostate -18.5% | SK-MEL-5 melanoma -100% | UACC-62 melanoma -84% | LOX IMVI melanoma -100% | SK-MEL-28 melanoma -84.9%

COc1cc(/C=C/C(=O)c2ccc(NC(=O)CN3C(=O)NC(C)(c4ccccc4)C3=O)cc2)cc(OC)c1OC (stereo not given)
active: HT29 colon -2.37% | U251 CNS -15.7% | LOX IMVI melanoma -46.1%
inactive: HCT-15 colon 11.8% | SNB-75 CNS 83.8% | SNB-19 CNS 42.6% | PC-3 prostate 31.9% | SK-MEL-5 melanoma 44.7% | UACC-62 melanoma 41.6% | SK-MEL-28 melanoma 49.8%

N#C/C(=C\c1ccc(N(c2ccccc2)c2ccccc2)cc1)C(N)=O
inactive: HCT-15 colon 65.1% | HT29 colon 30.5% | SNB-75 CNS 95.4% | SNB-19 CNS 77% | U251 CNS 32.5% | PC-3 prostate 61% | SK-MEL-5 melanoma 31.2% | LOX IMVI melanoma 79% | SK-MEL-28 melanoma 104%
active: UACC-62 melanoma -47.3%

N#Cc1ccc(-c2nn(-c3ccc(C(=O)O)cc3)cc2CNc2cccc(Br)c2)cc1
inactive: HCT-15 colon 35.5% | HT29 colon 50.7% | SNB-75 CNS 101% | SNB-19 CNS 51.7% | U251 CNS 37% | PC-3 prostate 40.1% | SK-MEL-5 melanoma 24.1% | UACC-62 melanoma 41.8% | LOX IMVI melanoma 13.2% | SK-MEL-28 melanoma 35.6%

N#Cc1c(NC(=O)c2ccc(C(F)(F)F)cc2)sc2c1CCC(=O)C2
active: HCT-15 colon -66.1% | HT29 colon 8.13% | SNB-75 CNS -44.9% | SNB-19 CNS -42.2% | U251 CNS -66.3% | PC-3 prostate -9.55% | SK-MEL-5 melanoma -97.7% | UACC-62 melanoma -82.7% | LOX IMVI melanoma -86.8% | SK-MEL-28 melanoma -88.2%

O=C(CS(=O)(=O)c1oc(-c2ccc(Cl)cc2)nc1S(=O)(=O)c1ccc(Cl)cc1)N1CCOCC1
active: HCT-15 colon -53.6% | HT29 colon -48.9% | LOX IMVI melanoma -90.8%
inactive: SNB-75 CNS 54.7% | SNB-19 CNS 86.2% | U251 CNS 35.9% | PC-3 prostate 63.3% | SK-MEL-5 melanoma 77.6% | UACC-62 melanoma 56.7% | SK-MEL-28 melanoma 35%

N#Cc1c(NC(=O)c2ccc(C(F)(F)F)cc2C(F)(F)F)sc2c1CCC(=O)C2
active: HCT-15 colon -66% | HT29 colon -57% | SNB-19 CNS 6.86% | U251 CNS 8.82% | PC-3 prostate 2.66% | SK-MEL-5 melanoma -97.6% | UACC-62 melanoma -89.5% | LOX IMVI melanoma -15.1% | SK-MEL-28 melanoma -86.2%
inactive: SNB-75 CNS 26.4%

CN1CCN(c2ccc(C(=O)/C=C/c3cc(C(F)(F)F)ccc3Cl)cc2)CC1
active: HCT-15 colon -86.4% | HT29 colon 0.637% | SNB-19 CNS -99.2% | U251 CNS -74.5% | PC-3 prostate -40.3% | SK-MEL-5 melanoma -90.6% | UACC-62 melanoma -79.9% | LOX IMVI melanoma -100% | SK-MEL-28 melanoma -97.6%
inactive: SNB-75 CNS 42.9%

CCCn1c(=O)c2[nH]c(-c3ccc(OCc4nc5ccc(C)cc5[nH]4)cc3)nc2n(CCC)c1=O
inactive: HCT-15 colon 23.5% | HT29 colon 38.7% | SNB-19 CNS 34% | PC-3 prostate 39.2% | SK-MEL-5 melanoma 12.8% | SK-MEL-28 melanoma 39.9%
active: SNB-75 CNS -38.1% | U251 CNS 6.38% | UACC-62 melanoma 2.25% | LOX IMVI melanoma -20.3%

O=C(Cn1cc(CSc2nnc3oc4ccccc4n23)nn1)Nc1ccc(Br)cc1
active: SNB-75 CNS -24.5%
inactive: HCT-15 colon 82.5% | HT29 colon 103% | SNB-19 CNS 24.7% | U251 CNS 54.3% | PC-3 prostate 80% | SK-MEL-5 melanoma 92.4% | UACC-62 melanoma 49.8% | LOX IMVI melanoma 54.9% | SK-MEL-28 melanoma 89.7%

COc1ccc(C(=O)/C=C/c2cc(C(F)(F)F)cc(C(F)(F)F)c2)cc1S(N)(=O)=O
inactive: SNB-75 CNS 12%
active: HCT-15 colon -58.6% | HT29 colon -59.9% | SNB-19 CNS -100% | U251 CNS -68.1% | PC-3 prostate -14.4% | SK-MEL-5 melanoma -98.4% | UACC-62 melanoma -73.4% | LOX IMVI melanoma -100% | SK-MEL-28 melanoma -98.2%

O=C1Nc2cc(Cl)ccc2/C1=C/c1ccc(OCc2ccc(Br)cc2F)cc1
active: HCT-15 colon -31.8% | HT29 colon 5.82% | SNB-75 CNS -12.2% | SNB-19 CNS -45.4% | U251 CNS -94.6% | PC-3 prostate -42.3% | SK-MEL-5 melanoma -66.7% | UACC-62 melanoma -75.2% | LOX IMVI melanoma -94.5% | SK-MEL-28 melanoma -60.7%

O=C(CSc1nnc(-c2ccc3nc(-c4ccc(Cl)cc4)[nH]c3c2)o1)Nc1ccc(Br)cc1
active: HCT-15 colon -64.2% | HT29 colon -15.8% | SNB-75 CNS 5.11% | SNB-19 CNS -26.6% | U251 CNS -63.9% | PC-3 prostate 5.11% | SK-MEL-5 melanoma -36.9% | UACC-62 melanoma -90.8% | LOX IMVI melanoma -100% | SK-MEL-28 melanoma -94.4%

COc1ccc(C(C)=C(c2ccc(OCCCN(C)C)cc2)c2ccc(OCCCN(C)C)cc2)cc1
active: HCT-15 colon -72.7% | HT29 colon -94.3% | SNB-75 CNS -95.3% | SNB-19 CNS -97.4% | U251 CNS -97.5% | PC-3 prostate -82.3% | SK-MEL-5 melanoma -98.5% | UACC-62 melanoma -96.6% | LOX IMVI melanoma -92.5% | SK-MEL-28 melanoma -97.9%

CCCS(=O)(=O)c1oc(-c2ccc(F)cc2)nc1S(=O)(=O)c1ccc(F)cc1
active: HCT-15 colon -81.3% | HT29 colon -69.6% | LOX IMVI melanoma -100% | SK-MEL-28 melanoma -98.7%
inactive: SNB-75 CNS 53.4% | SNB-19 CNS 82.6% | U251 CNS 31.7% | PC-3 prostate 80.7% | SK-MEL-5 melanoma 41.8% | UACC-62 melanoma 22%

CN1CCc2c(sc3ncnc(N/N=C/c4ccc5ccccc5c4)c23)C1
inactive: HT29 colon 20.4% | SNB-75 CNS 76.4% | SNB-19 CNS 74.2% | PC-3 prostate 102% | SK-MEL-5 melanoma 97.9% | UACC-62 melanoma 79.1% | SK-MEL-28 melanoma 100%
active: HCT-15 colon 2.05% | U251 CNS -4.86% | LOX IMVI melanoma 9.53%

COc1ccc(-c2nc(-c3ccccc3)c(-c3ccccc3)n2-c2ccc(S(=O)(=O)Nc3ncccn3)cc2)cc1OC
inactive: HCT-15 colon 53.6% | HT29 colon 96.2% | SNB-75 CNS 88.5% | SNB-19 CNS 74.9% | U251 CNS 71.8% | PC-3 prostate 63.7% | SK-MEL-5 melanoma 65.7% | UACC-62 melanoma 83.6% | LOX IMVI melanoma 65.2% | SK-MEL-28 melanoma 92.3%
